In PubChem BioAssay (NCATS):
Unmarked numbers belong to inactive results. Records with an inconclusive call do not appear. Activity calls are given as the source filed them. Unless noted, calls come from the whole dose curve; as a rule, active = well fitted curve in the direction sought with a large enough effect; inconclusive = small, poorly fitted or top-dose-only effect, or another doubt; inactive = no such curve, though single readings can be large; an effect the other way counts as inactive or inconclusive.

How the values were obtained:
[1] = molecular target: Lysosomal acid glucosylceramidase (Homo sapiens) (UniProt P04062); assay: Glucocerebrosidase-p2 (AID 348; in the data active = potency below about 10 µM; note: potency is the fitted concentration of half-maximal effect); settings: purified GBA, blue fluorogenic substrate, 40 min
Sequence of Lysosomal acid glucosylceramidase (Homo sapiens) (P04062 whole entry, looked up): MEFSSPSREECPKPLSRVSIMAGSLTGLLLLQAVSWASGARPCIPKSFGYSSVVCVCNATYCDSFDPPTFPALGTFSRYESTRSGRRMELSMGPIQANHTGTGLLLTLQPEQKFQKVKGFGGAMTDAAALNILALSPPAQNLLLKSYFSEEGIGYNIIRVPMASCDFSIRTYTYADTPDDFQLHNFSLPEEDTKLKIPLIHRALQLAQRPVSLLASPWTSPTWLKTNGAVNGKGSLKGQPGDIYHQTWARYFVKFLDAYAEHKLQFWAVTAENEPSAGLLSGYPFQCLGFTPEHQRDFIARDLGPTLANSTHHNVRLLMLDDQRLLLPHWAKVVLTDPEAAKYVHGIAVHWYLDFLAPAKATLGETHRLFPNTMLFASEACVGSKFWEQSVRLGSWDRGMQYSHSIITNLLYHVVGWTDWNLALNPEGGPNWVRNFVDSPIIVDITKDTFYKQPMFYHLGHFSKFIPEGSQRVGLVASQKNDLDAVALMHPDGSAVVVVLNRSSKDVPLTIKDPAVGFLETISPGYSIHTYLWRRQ
Outline: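 Normal human glucocerebrosidase (0.2 nM) with blue fluorogenic substrate (80 uM final) in citrate/phosphate pH 5.9 with 10mM sodium taurocholate, 0.01% tween-20; 40 min RT, NaOH/glycine stop; fluorescence Ex 365/Em 440; AC50 from a titration from 0.6 nM upwards.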

[2] = NFAT Signaling Pathway (AID 444; active = well fitted curve in either direction with a large enough effect, not every such curve was filed as active;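 note: carbachol stimulus at about its EC50 of 1 µM final; % is set by controls: 0 for no effect and ±100 for the full control effect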); settings: Jurkat NFAT-bla M1, carbachol, beta-lactamase ratio, 5 h; at 7.69 µM (top of the series) unless noted
Outline: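 Read-out: CCF4 FRET ratio (460 nm/530 nm) after 1 h RT dye loading, used for %activity and AC50 from titration series. Cells: Jurkat NFAT-β-lactamase/M1 line, treated with compound plus 1 uM carbachol for 5 h, 37 °C.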

[3] = Stat Signaling Pathway (AID 446; active = well fitted curve in either direction with a large enough effect, not every such curve was filed as active;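 note: ME-180 cervical cancer cells given 40 pM IL-6 alongside compound; SIE-controlled beta-lactamase reporter measured as 460/530 nm FRET emission ratio; % is set by controls: 0 for no effect and ±100 for the full control effect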); settings: ME-180 SIE beta-lactamase reporter, IL-6 stimulated, 5 h; at 7.69 µM (top of the series) unless noted
Outline: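 Emission at 460 and 530 nm (excitation 405 nm) reports SIE-controlled beta-lactamase in ME-180 cells. Cells received compound with 40 pM IL-6 for 5 hrs at 37 C; data scaled between 300 pM IL-6 and 125 nM JAK-inhibitor controls.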

[4] = molecular target: Glucocorticoid receptor (Homo sapiens) (UniProt P04150); assay: GR-GFP Redistribution (AID 450;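 active = compounds whose dose series gives a full or clear partial fitted curve of increased nuclear translocation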; note: potency is the fitted concentration of half-maximal effect); settings: U2OS GR-GFP nuclear translocation, laser cytometry, 2 h
Sequence of Glucocorticoid receptor (Homo sapiens) (P04150 whole entry, looked up, the tested form may be a part): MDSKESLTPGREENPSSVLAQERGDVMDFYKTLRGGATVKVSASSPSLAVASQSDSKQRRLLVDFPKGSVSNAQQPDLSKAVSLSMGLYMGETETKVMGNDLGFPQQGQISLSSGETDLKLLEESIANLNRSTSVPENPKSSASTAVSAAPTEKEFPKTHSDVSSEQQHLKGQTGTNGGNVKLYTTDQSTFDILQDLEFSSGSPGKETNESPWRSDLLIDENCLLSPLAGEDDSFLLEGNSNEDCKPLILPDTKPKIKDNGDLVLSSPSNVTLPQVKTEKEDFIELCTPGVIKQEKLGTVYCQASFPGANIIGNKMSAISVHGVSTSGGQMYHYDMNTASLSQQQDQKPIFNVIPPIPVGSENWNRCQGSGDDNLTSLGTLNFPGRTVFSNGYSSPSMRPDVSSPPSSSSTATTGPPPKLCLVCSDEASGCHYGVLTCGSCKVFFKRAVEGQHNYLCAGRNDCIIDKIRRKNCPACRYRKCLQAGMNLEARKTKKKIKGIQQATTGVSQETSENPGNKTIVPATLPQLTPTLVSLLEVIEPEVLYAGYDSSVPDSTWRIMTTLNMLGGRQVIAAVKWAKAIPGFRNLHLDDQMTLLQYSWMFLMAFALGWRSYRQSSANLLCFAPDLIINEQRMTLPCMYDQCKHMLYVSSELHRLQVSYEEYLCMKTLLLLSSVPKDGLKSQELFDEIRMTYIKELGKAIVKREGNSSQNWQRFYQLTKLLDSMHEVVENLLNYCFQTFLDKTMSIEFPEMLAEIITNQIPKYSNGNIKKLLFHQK

[5] = molecular target: Glucocorticoid receptor (Homo sapiens) (UniProt P04150); assay: GR-EFC Redistribution (AID 451; calls by dose curve; note: potency is the fitted concentration of half-maximal effect); settings: CHO-K1 GR-EFC translocation, beta-gal luminescence, 2 h
Outline: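 Translocation of GR-ED fusion to nuclear EA restores b-gal, read by luminescence after 1 h room-temperature detection. Engineered CHO-K1 biosensor cells, 1,000/well, exposed 2 h at 37 C to titrations up to 46 uM final.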

[6] = molecular target: Mitogen-activated protein kinase 10 (Mus musculus) (UniProt Q61831); assay: JNK3 AlphaScreen Assay (AID 530; active = well fitted curve in either direction with a large enough effect, not every such curve was filed as active;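 note: kinase came from lysate of stimulated human HepG2 cells; signal reports phosphorylation of biotinylated GST-cJun 1-79 at Ser73 with 10 µM ATP; % is set by controls: 0 for no effect and ±100 for the full control effect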); settings: JNK3 lysate, c-Jun phosphorylation; series mostly up to 57.1 µM
Outline: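 qHTS titrations with 15 min compound pre-incubation before adding ATP (10 uM final). Read-out: AlphaScreen of Ser73-phosphorylated biotin-GST-cJun using HepG2 lysate JNK3 activated by IL-1β and TNFα.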

[7] = molecular target: 3',5'-cyclic-AMP phosphodiesterase 4B (Homo sapiens) (UniProt Q07343); assay: qHTS Assay for Inhibitors of PDE-IV (AID 607; active = well fitted activation curve with a large enough effect in the main read-out, with a control signal flat, not every such curve was filed as active; note: % of control where 0% means no effect); settings: HEK293 ACTOne CNG channel cells, membrane potential fluorescence; series mostly up to 22.9 µM
Sequence of 3',5'-cyclic-AMP phosphodiesterase 4B (Homo sapiens) (Q07343 whole entry, looked up): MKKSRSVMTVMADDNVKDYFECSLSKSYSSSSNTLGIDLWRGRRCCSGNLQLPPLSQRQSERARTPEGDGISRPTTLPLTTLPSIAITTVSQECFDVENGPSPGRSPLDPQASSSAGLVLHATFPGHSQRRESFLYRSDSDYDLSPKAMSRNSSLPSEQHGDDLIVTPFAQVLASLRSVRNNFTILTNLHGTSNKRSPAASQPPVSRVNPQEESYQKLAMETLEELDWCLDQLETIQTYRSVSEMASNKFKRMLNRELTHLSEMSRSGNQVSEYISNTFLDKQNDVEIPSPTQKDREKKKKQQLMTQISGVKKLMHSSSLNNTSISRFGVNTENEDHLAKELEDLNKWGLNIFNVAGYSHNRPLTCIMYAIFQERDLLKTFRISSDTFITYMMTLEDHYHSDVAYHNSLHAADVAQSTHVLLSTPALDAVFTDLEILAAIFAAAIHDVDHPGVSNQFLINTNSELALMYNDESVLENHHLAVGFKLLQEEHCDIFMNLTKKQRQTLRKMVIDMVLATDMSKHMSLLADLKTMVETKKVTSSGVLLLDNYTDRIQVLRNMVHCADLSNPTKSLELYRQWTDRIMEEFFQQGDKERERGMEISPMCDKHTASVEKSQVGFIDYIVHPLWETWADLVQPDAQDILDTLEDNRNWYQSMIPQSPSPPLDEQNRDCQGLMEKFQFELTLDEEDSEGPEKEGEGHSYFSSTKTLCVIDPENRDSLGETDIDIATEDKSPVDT
Outline: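 The readout is membrane depolarisation from a cAMP-sensing CNG channel, detected with a potential dye at ex 535/em 590. Cells were HEK293-derived (endogenous PDE-IV) at 1000 cells/well, titrated up to 22.9 uM final.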

[8] = molecular target: Cytochrome P450 2C9 (Homo sapiens) (UniProt P11712); assay: qHTS Assay for Inhibitors and Substrates of Cytochrome P450 2C9 (AID 883); settings: recombinant CYP2C9, luciferin-H luminescence, 60 min; series mostly up to 57.1 µM; note: % is set by controls: 0 for no effect and ±100 for the full control effect; nearly all actives have a fitted effect of over 60% in size
Outline: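 Turnover of Luciferin-H (100uM, KM) by 10nM human CYP2C9 was measured over 60 min at 37C with NADPH regeneration; inhibitors and some substrates reduce luminescence. Data normalized to sulphaphenazole 57uM.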

[9] = molecular target: Dual specificity protein kinase CLK4 (Homo sapiens) (UniProt Q9HAZ1); assay: qHTS Assay for Inhibitors of CDC-like Kinase 4 (Kinase-Glo Assay) (AID 1770); settings: recombinant Clk4, Kinase-Glo ATP depletion luminescence; series mostly up to 66.7 µM; note: nearly all actives have a fitted effect of over 65% in size; note: potency is the fitted concentration of half-maximal effect
Sequence of Dual specificity protein kinase CLK4 (Homo sapiens) (Q9HAZ1 whole entry, looked up): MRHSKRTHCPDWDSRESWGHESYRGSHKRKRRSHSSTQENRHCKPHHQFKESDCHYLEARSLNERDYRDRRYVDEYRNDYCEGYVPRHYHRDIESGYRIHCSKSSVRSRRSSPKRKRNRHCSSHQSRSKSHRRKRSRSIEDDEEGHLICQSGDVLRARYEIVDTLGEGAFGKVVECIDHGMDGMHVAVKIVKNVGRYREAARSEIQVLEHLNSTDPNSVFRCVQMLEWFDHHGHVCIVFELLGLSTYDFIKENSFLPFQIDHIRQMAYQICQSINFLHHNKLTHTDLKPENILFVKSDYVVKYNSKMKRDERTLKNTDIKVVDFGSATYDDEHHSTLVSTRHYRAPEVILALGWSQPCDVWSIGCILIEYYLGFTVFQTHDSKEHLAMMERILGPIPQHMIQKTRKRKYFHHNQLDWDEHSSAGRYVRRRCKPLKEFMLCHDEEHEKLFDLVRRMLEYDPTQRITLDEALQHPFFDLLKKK
Outline: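 Substrate mix (RS peptide 100 uM, ATP 1 uM) dispensed, compound pinned in, then Clk4 added to 25 nM final. Incubated 4.5 h at RT; Kinase-Glo reagent added, luminescence read after 5 min.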

[10] = molecular target: Dual specificity protein kinase CLK4 (Homo sapiens) (UniProt Q9HAZ1); assay: qHTS Assay for Inhibitors of CDC-like Kinase 4 (ADP-Glo Assay) (AID 1771); settings: recombinant CLK4, ADP-Glo luminescence; series mostly up to 80 µM; note: nearly all actives have a fitted effect of over 70% in size; note: potency is the fitted concentration of half-maximal effect
Outline: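 Compounds are pin-transferred onto substrate mix (100 uM RS peptide, 1 uM ATP), then 25 nM Clk4 is added. After 1 hr at room temperature, ADP-Glo reagent runs 45 min, detection reagent 30 min, then luminescence is read.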

[11] = molecular target: Ubiquitin carboxyl-terminal hydrolase 1 (Homo sapiens) (UniProt O94782); assay: Inhibitors of USP1/UAF1: Pilot qHTS (AID 504865); settings: purified USP1/UAF1, Ub-rhodamine cleavage fluorescence; series mostly up to 54.9 µM;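 note: rhodamine fluorescence freed from ubiquitin-rhodamine substrate followed over time; top concentration of the series differs between compounds; % is set by controls: 0 for no effect and ±100 for the full control effect; nearly all actives have a fitted effect of over 35% in size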
Sequence of Ubiquitin carboxyl-terminal hydrolase 1 (Homo sapiens) (O94782 whole entry, looked up): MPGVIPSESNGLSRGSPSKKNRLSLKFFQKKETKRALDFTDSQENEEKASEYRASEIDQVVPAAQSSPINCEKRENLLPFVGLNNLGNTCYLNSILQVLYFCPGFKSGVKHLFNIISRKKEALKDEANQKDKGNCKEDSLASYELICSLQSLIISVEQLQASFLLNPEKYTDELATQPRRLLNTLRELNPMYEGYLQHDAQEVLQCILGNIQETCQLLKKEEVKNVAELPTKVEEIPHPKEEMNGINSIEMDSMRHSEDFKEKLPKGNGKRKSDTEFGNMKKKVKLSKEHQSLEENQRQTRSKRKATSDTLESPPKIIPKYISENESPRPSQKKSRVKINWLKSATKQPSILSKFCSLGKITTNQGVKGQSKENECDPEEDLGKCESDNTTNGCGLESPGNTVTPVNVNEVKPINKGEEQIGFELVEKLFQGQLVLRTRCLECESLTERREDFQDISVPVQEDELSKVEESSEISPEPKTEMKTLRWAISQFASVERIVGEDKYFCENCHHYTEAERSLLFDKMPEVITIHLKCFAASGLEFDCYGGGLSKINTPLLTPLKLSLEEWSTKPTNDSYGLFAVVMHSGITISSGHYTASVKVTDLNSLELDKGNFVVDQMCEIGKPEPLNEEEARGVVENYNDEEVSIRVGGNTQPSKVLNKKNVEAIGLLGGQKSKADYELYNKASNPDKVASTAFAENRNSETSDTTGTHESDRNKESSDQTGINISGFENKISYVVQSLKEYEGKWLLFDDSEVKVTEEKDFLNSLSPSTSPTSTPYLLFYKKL
Outline: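 In 50mM HEPES pH 7.8 containing 0.5mM EDTA, 1mM TCEP, 0.1 mg/ml BSA and 0.01% Tween-20, 1nM USP1/UAF1 is exposed to compound for 15 min, then Ub-Rho (150nM final) is added and fluorescence is read over time.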

[12] = Primary qHTS for small molecule stabilizers of the endoplasmic reticulum resident proteome: Secreted ER Calcium Modulated Protein (SERCaMP) assay (AID 1508630); settings: SH-SY5Y GLuc-SERCaMP (Gaussia luciferase released on ER calcium loss) secretion, thapsigargin, luminescence; series mostly up to 38.4 µM; note: % is set by controls: 0 for no effect and ±100 for the full control effect
Outline: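 The SH-SY5Y reporter protocol was run at 3 concentrations up to 38.3 uM (primary) or 11 concentrations (follow-up): 16 h compound, 100 nM thapsigargin for 4 h, then extracellular luciferase luminescence.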

[13] = molecular target: Cytochrome P450 3A4 (Homo sapiens) (UniProt P08684); assay: qHTS Assay for Activators of Cytochrome P450 3A4 (AID 885); settings: recombinant CYP3A4, Luciferin-PPXE luminescence, 60 min; series mostly up to 57.1 µM; note: nearly all actives have a fitted effect of over 65% in size; note: potency is the fitted concentration of half-maximal effect
Sequence of Cytochrome P450 3A4 (Homo sapiens) (P08684 whole entry, looked up): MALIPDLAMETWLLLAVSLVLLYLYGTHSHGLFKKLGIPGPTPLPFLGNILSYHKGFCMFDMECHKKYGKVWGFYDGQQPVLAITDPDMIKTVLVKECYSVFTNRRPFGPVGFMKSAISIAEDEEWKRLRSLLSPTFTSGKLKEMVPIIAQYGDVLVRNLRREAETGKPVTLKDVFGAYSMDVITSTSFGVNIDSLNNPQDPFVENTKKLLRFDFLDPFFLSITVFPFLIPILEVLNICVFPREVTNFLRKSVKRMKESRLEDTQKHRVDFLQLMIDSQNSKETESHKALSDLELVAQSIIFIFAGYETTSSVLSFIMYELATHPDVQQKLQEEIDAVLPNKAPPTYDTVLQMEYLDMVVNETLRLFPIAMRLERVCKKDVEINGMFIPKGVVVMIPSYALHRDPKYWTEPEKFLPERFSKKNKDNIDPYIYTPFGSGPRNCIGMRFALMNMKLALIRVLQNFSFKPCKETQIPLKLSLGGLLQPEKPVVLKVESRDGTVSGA
Outline: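 Activators are scored by enhanced luminescence from CYP3A4 conversion of luciferin-PPXE (25uM, equal to KM) to luciferin, after 60 min at RT with an NADPH-regenerating system.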

[14] = qHTS Assay for Identification of Small Molecule Agonists for Hypoxia Response Element Signaling Pathway (AID 914; active = well fitted activation curve with a large enough effect in the signal ratio, with a control signal flat, not every such curve was filed as active; the % refers to the signal ratio; note: potency is the fitted concentration of half-maximal effect); settings: ME-180 HRE-bla reporter, beta-lactamase ratio, CoCl2, 17 h; activation: hits give high values
Outline: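 Cells were plated overnight, pin-dosed with compound in a titration series, co-stimulated with EC50 CoCl2 and incubated 17 hours at 37 degrees Celsius. CCF4 substrate was then loaded, and AC50 values came from the 460nm/530nm ratio.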

[15] = AP1 Signaling Pathway (AID 357; active = well fitted curve in either direction with a large enough effect, not every such curve was filed as active); settings: ME-180 (cervical carcinoma) AP-1-bla reporter, EGF-induced, beta-lactamase ratio, 5 h; at 7.69 µM (top of the series) unless noted
Outline: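 Cells are seeded overnight, exposed to compound titrations and an EC50 level of EGF for 5 hours at 37 °C, then loaded with CCF4 dye for 2.5 hours. Beta-lactamase activity under the AP-1 element is read as a blue/green ratio.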

[16] = molecular target: Cytochrome P450 1A2 (Homo sapiens) (UniProt P05177); assay: p450-cyp1a2 (AID 410; calls by dose curve; note: potency is the fitted concentration of half-maximal effect); settings: recombinant CYP1A2, luciferin-ME demethylation, luminescence; series mostly up to 57 µM
Sequence of Cytochrome P450 1A2 (Homo sapiens) (P05177 whole entry, looked up): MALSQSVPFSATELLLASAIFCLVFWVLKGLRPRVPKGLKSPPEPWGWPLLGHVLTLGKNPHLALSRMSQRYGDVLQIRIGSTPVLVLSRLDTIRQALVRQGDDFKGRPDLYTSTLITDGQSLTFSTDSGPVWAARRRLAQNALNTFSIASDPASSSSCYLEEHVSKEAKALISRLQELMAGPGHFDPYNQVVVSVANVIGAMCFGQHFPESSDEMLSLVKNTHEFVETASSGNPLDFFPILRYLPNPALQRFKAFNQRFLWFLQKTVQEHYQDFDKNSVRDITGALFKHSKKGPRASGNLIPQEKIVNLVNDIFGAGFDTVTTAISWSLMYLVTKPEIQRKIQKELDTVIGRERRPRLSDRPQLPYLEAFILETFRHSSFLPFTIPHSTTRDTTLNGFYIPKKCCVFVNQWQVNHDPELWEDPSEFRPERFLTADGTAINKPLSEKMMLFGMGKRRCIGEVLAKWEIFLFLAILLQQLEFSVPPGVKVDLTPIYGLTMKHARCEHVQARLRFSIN
Outline: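 O-Demethylation of luciferin 6' methyl ether by human CYP1A2 is monitored as luciferase luminescence. Substrate sits at Km (100uM); enzyme is 20nM. Values are scaled to 57 uM furafylline as maximal inhibition.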

[17] = molecular target: Dual specificity protein kinase CLK4 (Homo sapiens) (UniProt Q9HAZ1); assay: qHTS Assay for Inhibitors of CDC-like Kinase 4 (ADP-FP Assay) (AID 1795); settings: Transcreener ADP fluorescence polarization; series mostly up to 50 µM; note: nearly all actives have a fitted effect of over 60% in size; note: potency is the fitted concentration of half-maximal effect
Outline: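 Clk4 6.25 nM; RS peptide 100 uM; ATP 1 uM; 25 mM Tris pH 7.5, 10 mM MgCl2; 1 h reaction. ADP detected via antibody/orange tracer FP displacement; TG003 positive control.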

[18] = molecular target: Cytochrome P450 3A4 (Homo sapiens) (UniProt P08684); assay: qHTS Assay for Inhibitors and Substrates of Cytochrome P450 3A4 (AID 884); settings: recombinant CYP3A4, Luciferin-PPXE luminescence; series mostly up to 57.1 µM; note: nearly all actives have a fitted effect of over 50% in size; note: potency is the fitted concentration of half-maximal effect
Outline: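 Luminescent readout of luciferin produced by CYP3A4 (20 nM) dealkylation of Luciferin-PPXE, 25 uM (its KM). NADPH-driven reaction ran 60 min at RT after 10 min compound preincubation; data scaled to 57 uM ketoconazole as 100% inhibition.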

[19] = molecular target: Cytochrome P450 2C19 (Homo sapiens) (UniProt P33261); assay: qHTS Assay for Inhibitors and Substrates of Cytochrome P450 2C19 (AID 899); settings: recombinant CYP2C19, luciferin-H EGE luminescence; series mostly up to 57.1 µM; note: potency is the fitted concentration of half-maximal effect; nearly all actives have a fitted effect of over 60% in size
Sequence of Cytochrome P450 2C19 (Homo sapiens) (P33261 whole entry, looked up): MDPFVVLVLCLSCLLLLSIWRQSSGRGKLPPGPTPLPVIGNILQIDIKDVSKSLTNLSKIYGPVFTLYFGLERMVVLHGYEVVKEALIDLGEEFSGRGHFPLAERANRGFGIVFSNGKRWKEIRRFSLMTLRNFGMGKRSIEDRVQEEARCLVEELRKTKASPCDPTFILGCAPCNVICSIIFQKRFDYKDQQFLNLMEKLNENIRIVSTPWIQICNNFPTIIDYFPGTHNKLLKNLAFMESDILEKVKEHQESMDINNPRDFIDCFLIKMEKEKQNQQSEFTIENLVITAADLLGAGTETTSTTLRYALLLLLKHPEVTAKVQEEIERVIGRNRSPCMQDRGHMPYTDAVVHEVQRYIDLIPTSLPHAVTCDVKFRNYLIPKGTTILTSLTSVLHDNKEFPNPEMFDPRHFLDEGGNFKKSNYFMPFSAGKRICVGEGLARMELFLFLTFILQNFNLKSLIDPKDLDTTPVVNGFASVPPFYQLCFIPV
Outline: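 Reactions contain 5nM enzyme, 10uM Luciferin-H EGE (KM) and 50mM KPO4; compound preincubates 10 min at 37C, NADPH regeneration starts turnover for 60 min. Luminescence after detection reagent gives activity.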

| Compound | Potency [1] | activity change, negative = inhibition [2] | activity, negative = inhibition [3] | Potency [4] | Potency [5] | Potency [6] | Potency [7] | Potency [8] | Potency [9] | Potency [10] | Potency [11] | outcome [12] | Potency [13] | Potency [14] | activity change, negative = inhibition [15] | Potency [16] | Potency [17] | Potency [18] | Potency [19] |
| --- | --- | --- | --- | --- | --- | --- | --- | --- | --- | --- | --- | --- | --- | --- | --- | --- | --- | --- | --- |
| COc1cccc(Cn2c(=O)c(-c3cc(F)cc(F)c3)nc3cnc(N4CCOCC4)nc32)c1 | > 11.4 µM | 5.53% | 24.5% | > 9.22 µM | > 46 µM | inactive | inactive | inactive | inactive | inactive | inactive | inactive |  |  |  |  |  |  |  |
| Cn1c(=O)c(-c2cc(F)cc(F)c2)nc2cnc(N3CCNCC3)nc21 |  |  |  | > 9.22 µM | > 46 µM | inactive | inactive |  | inactive | inactive | inactive | inactive | inactive | 3.16 µM (active) |  |  |  |  |  |
| COc1ccccc1CNc1ccnc(-c2ccc(C(=O)N(C)C)cc2)n1 | > 11.4 µM | 4.15% | -1.46% | > 46 µM | > 46 µM | inactive | inactive |  | inactive |  | inactive | inactive | inactive |  | -10.9% | 12.6 µM (active) | inactive |  |  |
| COc1ccccc1-c1cc(-n2ccnc2)ncn1 | > 11.4 µM | 7.77% | 10.2% | > 46 µM | > 46 µM | inactive | inactive |  | 6.31 µM (active) |  | inactive | inactive | inactive |  | 8.26% | 0.316 µM (active) | 8.91 µM (active) | 0.316 µM (active) |  |
| COCCn1c(=O)c(-c2ccc(Cl)cc2)nc2cnc(N(C)C)nc21 |  | -3.15% |  | > 9.22 µM | > 46 µM |  | inactive |  | inactive | inactive | inactive | inactive |  |  | -3.17% | 1 µM (active) |  |  |  |
| CN(C)C(=O)c1ccc(-c2cncnc2NCc2ccccc2)cc1 | > 11.4 µM | -3.31% | 9.3% | > 46 µM | > 46 µM | inactive | inactive |  | inactive |  | inactive | inactive | inactive |  | 8.88% | 20 µM (active) | inactive | 2.51 µM (active) |  |
| COCCn1c(=O)c(-c2ccccc2)nc2cncnc21 | > 11.4 µM | -5.89% | -10.2% | > 9.22 µM | > 46 µM | inactive | inactive |  | inactive |  | inactive | inactive |  |  | -9.61% | 0.794 µM (active) | inactive |  |  |
| COc1ccccc1CNc1ccnc(-c2ccccc2Cl)n1 |  | -0.207% | -0.645% | > 46 µM | > 46 µM | inactive | inactive |  | inactive | inactive |  | inactive | inactive |  | -21.9% | 5.01 µM (active) |  |  | 1.58 µM (active) |
| CNc1ncnc2ccc(-c3ccccc3C#N)cc12 |  | 23.3% | -1.74% | > 46 µM | > 46 µM | inactive | inactive |  | 6.31 µM (active) | 7.08 µM (active) | inactive | inactive |  |  | 21.4% | 1 µM (active) |  |  |  |
| COc1cccc(-c2cncnc2NCc2cccc(C)c2)c1 | > 11.4 µM | -0.339% | -10.4% | > 46 µM | > 46 µM | inactive |  |  | 31.6 µM (active) | 25.1 µM (active) | inactive | inactive | inactive |  |  | 2 µM (active) |  |  | 0.794 µM (active) |
| COc1ccc2[nH]cc(CCNc3ccnc(-c4ccc(C(=O)N(C)C)cc4)n3)c2c1 | > 11.4 µM | -3.74% | -20.4% | > 46 µM | > 46 µM | inactive | inactive |  | inactive |  | inactive | inactive | inactive |  | -14.6% | 12.6 µM (active) | inactive | 3.16 µM (active) |  |
| CN1CCN(c2ncc3nc(-c4ccc(Cl)cc4)c(=O)n(C)c3n2)CC1 | > 11.4 µM |  |  | > 9.22 µM | > 46 µM | inactive | inactive |  | inactive | inactive |  | inactive | 12.6 µM (active) | 3.16 µM (active) |  |  |  | inactive |  |
